This note sets out measurements from PubChem BioAssay (NCATS).

Results filed as inconclusive are left out. Active and inactive are the calls of the source. Calls follow the shape of the dose curve; as a rule, active = well fitted inhibition curve with a large enough effect; inconclusive = small, poorly fitted or top-dose-only effect; inactive = flat fitted curve, though single readings scatter.

The subject of the assay is MCC-26. Nature of the assay: qHTS assay to identify novel small-molecules to repurpose for Merkel cell carcinoma treatment (AID 1296009). Also: nearly all actives have a fitted effect of over 60% in size. The note with it: MCC and control cell lines, CellTiter-Glo viability, 72 h; series mostly up to 46 µM. An excerpt:
MCC is a rare and aggressive neuroendocrine skin cancer with limited treatment options. Approximately 80% of MCCs have the Merkel cell polyomavirus (MCPyV) DNA integrated into the host genome (virus-positive: VP-MCC) and viral oncogenes drive oncogenesis. The remaining MCCs are virus-negative (VN-MCC) and are caused by UV mutagenesis. To identify novel treatments for VP-MCC and/or VN-MCC we screened three VP-MCC cell lines (WAGA, MKL-1, MKL-2), three VN-MCC cell lines (MCC-13, MCC-26, UISO), and four immortalized, non-transformed control cell lines (HaCaT, HEK293T, CRL7250, NIH-3T3) against ~2,400 compounds in the NCGC Pharmaceutical Collection (NPC) and ~1,900 compounds in the Mechanism Interrogation PlatE (MiPE). Using cell viability as a readout (CellTiter-Glo assay) we found both overlapping and distinct drugs that can be repurposed for the treatment of VP-MCC and VN-MCC.
A high-throughput screen was conducted in 1536-well white flat bottom plates (Corning) on a Kalypsys robotic system. Cell lines WAGA, MKL-1, MKL-2, MCC-13, MCC-26, UISO, HaCaT, HEK293T, CRL7250, and NIH-3T3 were screened against 2 small molecule annotated drug libraries NPC and MIPE in dose response (8 and 11 pt. respectively) measuring cell viability after 72 hours of incubation. […] A 1,536 pintool (Kalypsys) was used to transfer 23 nL of compound in DMSO to the 1,536-well assay plates. After 72 hr incubation at 37 degree celsius, 2.5 uL of CellTiter-Glo (Promega) was dispensed into each well using a BiorapTR. Plates were incubated at room temperature for 10 min, transferred to a ViewLux (PerkinElmer) and the luminescence was recorded using an exposure time of 2 seconds. Relative luminescence units (RLUs) were normalized to in-plate controls (no cells as a positive (cytotoxicity) control, DMSO as negative control) and the normalized data was processed using NCATS in-house software.
Turning to `Nc1ccncc1N`, the call was inactive.

Turning to `Cc1ccccc1N=Nc1ccc(N=Nc2c(O)ccc3ccccc23)c(C)c1`, the molecule was classed as inactive.

Turning to `COC(=O)N/N=C/c1c[n+]([O-])c2ccccc2[n+]1[O-]`, the molecule was called inactive.

In the case of `CCc1cccc(CC)c1NC(=O)CN(CC(=O)O)CC(=O)O`, the call was inactive.

For the molecule `COC(=O)c1ccccc1C(=O)c1ccc(OCCN2CCCCC2)cc1`, the call was inactive.

Regarding `O=C(CCBr)N1CCN(C(=O)CCBr)CC1`, the result was inactive.

With `CC(=O)Nc1cccc(O)c1`, the molecule was called inactive.

Turning to `CC1(C)[C@@H](OC(=O)CCC(=O)O)CC[C@]2(C)[C@H]3C(=O)C=C4[C@@H]5C[C@@](C)(C(=O)O)CC[C@]5(C)CC[C@@]4(C)[C@]3(C)CC[C@@H]12`, the outcome was inactive.

For the molecule `COC(=O)c1cccnc1`, the molecule was called inactive.

As to `Cc1c(Cn2ccnc2)c2ccccc2n1CCC(=O)O`, the outcome was inactive.

With `Nc1ncnc2c1ncn2[C@@H]1O[C@H](COP(=O)(O)O)[C@@H](O)[C@H]1O`, the molecule was classed as inactive.

As for `COc1cc(O)cc(O)c1`, the molecule was called inactive.

As for `Cc1ccc(C(C)C)c(O)c1`, the result was inactive.

For the molecule `O=C(O)c1ccccc1C(=O)Nc1ccc(S(=O)(=O)Nc2nccs2)cc1`, the result was inactive.

`CC1CCN(CCCC(=O)c2ccc(F)cc2)CC1`: the molecule was called inactive.

As to `NC(=O)CCCCC1CCSS1` (stereo not given), the molecule was classed as inactive.

Take `C=CCNC(N)=S`: the call was inactive.

For `COc1ccc(NS(=O)(=O)c2ccc(N)cc2)nn1`, the result was inactive.

Regarding `NC(=O)NS(=O)(=O)c1ccc(N)cc1`, the outcome was inactive.

Consider `CC(CN(C)C)C(C)(O)Cc1ccc(Cl)cc1` (stereo not given), for which the molecule was called inactive.

With `CC(C)C[C@@H](N)C(=O)O`, the call was inactive.

As for `Cc1ccc(S(=O)(=O)NC(=O)NC2CCCCC2)cc1`, the call was inactive.

For the molecule `Cc1cc(O)cc(C)c1Cl`, the outcome was inactive.

Regarding `NS(=O)(=O)c1cc2c(cc1C(F)(F)F)NCNS2(=O)=O`, the molecule was called inactive.

For the molecule `CC(=O)Nc1ccccc1`, the molecule was called inactive.

As to `OCc1ccc(Cl)cc1Cl`, the molecule was classed as inactive.

With `Nc1c2c(nc3c1CCC3)CCCC2`, the call was inactive.

With `COc1ccccc1OC(=O)Oc1ccccc1OC`, the molecule was classed as inactive.

Turning to `CN1CC(=O)NC1=N`, the result was inactive.

In the case of `O=C(NCCCN1CCOCC1)c1ccc(Cl)cc1`, the molecule was called inactive.

For `CC(N)CCCC(C)(C)O` (stereo not given), the molecule was classed as inactive.

As to `O=C(NCN1CCOCC1)c1cnccn1`, the call was inactive.

For `Cc1cc(=O)[nH]c(=S)[nH]1`, the call was inactive.

On to `CC(=O)NS(=O)(=O)c1ccc(N)cc1`, for which the outcome was inactive.

As for `O=C(/C=C/c1ccccc1)OCc1ccccc1`, the result was inactive.

As for `COc1ccc(O)cc1`, the outcome was inactive.

Turning to `O=C(O)CCC(=O)O`, the molecule was classed as inactive.

Regarding `CC(C(=O)O)c1ccc2c(c1)Cc1cccnc1O2` (stereo not given), the result was inactive.

As for `Cc1c(NC(C)C)c(=O)n(-c2ccccc2)n1C`, the call was inactive.

Consider `CCCCCCCC(=O)OCC(COC(=O)CCCCCCC)OC(=O)CCCCCCC`, for which the molecule was called inactive.
